Results published in the supplement of paper PMC7411640.
Structures can show the parent of a compound that is named as a salt.

Test system: MDA-MB-468
Experiment: phospho-S6 immunofluorescence (DAPI-normalised), per-plate z-score; higher = higher phospho-S6 signal (less pathway suppression)
Settings: 24 h
Experimental: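 GPCR-targeted compound library (MedChemExpress HY-L006) tested on MDA-MB-468 PTEN-null TNBC cells in 384-well plates at 0.1, 1 or 10 uM, combined with vehicle, GDC0941 450 nM or lapatinib 1 uM, for 24 h. Phospho-S6 (S240/244) immunofluorescence normalised to DAPI and expressed as a per-plate z-score; values are the mean of biological triplicates.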

Structure (SMILES)	phospho-S6 immunofluorescence (z-score) (co-treatment: GDC0941 450 nM)	phospho-S6 immunofluorescence (z-score) (co-treatment: lapatinib 1 uM)	phospho-S6 immunofluorescence (z-score) (co-treatment: vehicle)
CC(C)NCC(O)COc1ccc(CC(N)=O)cc1 (stereo unspecified) [Atenolol] (compound 10 µM)	0.35	1.32	0.52
OCc1ccc(-c2nn(Cc3ccccc3)c3ccccc23)o1 [Lificiguat] (compound 10 µM)	3.23	2.82	0.54
CCCCC[C@H](O)/C=C/[C@H]1[C@H](O)CC(=O)[C@@H]1CCCCCCC(=O)O [Prostaglandin E1] (compound 10 µM)	-0.04	1.48	-0.27
COc1nc(C)nc(Cl)c1NC1=NCCN1 [Moxonidine] (compound 10 µM)	0.49	0.68	0.7
CN1CCN2c3c(cccc31)[C@@H]1CN(CCCC(=O)c3ccc(F)cc3)CC[C@@H]12 [lumateperone (Tosylate)] (compound 10 µM)	-3.44	-3.22	-5.62
CC[C@@H]1C(=O)OC[C@@H]1Cc1cncn1C [Pilocarpine (Hydrochloride)] (compound 10 µM)	-0.79	-0.13	-0.68
Cc1ccc(/C(=C\CN2CCCC2)c2cccc(/C=C/C(=O)O)n2)cc1 [Acrivastine] (compound 10 µM)	0.27	0.6	0.62
Nc1nc2c(cnn2CCc2ccccc2)c2nc(-c3ccco3)nn12 (compound 10 µM)	-0.2	1.51	3.1
OCC1OC(n2cnc3c(NCCc4ccccc4)ncnc32)C(O)C1O (stereo unspecified) [N6-(2-Phenylethyl)adenosine] (compound 10 µM)	0.87	1.11	0.72
Cc1nc2n(c(=O)c1CCN1CCC(c3noc4cc(F)ccc34)CC1)CCCC2O (stereo unspecified) [Paliperidone] (compound 10 µM)	0.37	0.36	0.5
COc1ccc2cccc(CCNC(C)=O)c2c1 [Agomelatine] (compound 10 µM)	0.97	0.54	0.35
COc1ccc(S(=O)(=O)Nc2c(C)cc(C)cc2C)cc1 (compound 10 µM)	0.04	-0.37	-1.05
